According to the supplement of paper PMC6555819:

Assays:
Test in all cases: PBM binding z-score (relative to random genomic background probes); higher = stronger binding; sequences stand for … in GC…GCGATTGACAGCGTAGAATGAAGG
[1] = system: RARb homodimer (NR concentration 270 nM)
Method in brief: (§1)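 On custom Agilent 4×180K arrays, double-stranded probes with 34-nt variable regions carried direct-repeat seeds, single-nucleotide variants, half-site ablations or random human genomic background. Ligand-free nuclear receptor dimers were applied for 1 h, and binding was read with antibodies against each partner (one per run). Binding z-scores come from regression-normalized fluorescence, with the random background probes as reference.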

[2] = system: RARg:RXRa (NR concentration 270 nM, RXRa partner concentration 90 nM)
Method in brief: as §1

[3] = system: RARg homodimer (NR concentration 270 nM)
Method in brief: as §1

[4] = system: RXRa DBDmut IVT, anti-RXR (DBD mutation: RXRa K156A/R161A, NR concentration 90 nM)
Method in brief: as §1

[5] = system: RXRa homodimer (NR concentration 180 nM)
Method in brief: as §1

[6] = system: THRa:RXRa (NR concentration 90 nM, RXRa partner concentration 90 nM)
Method in brief: as §1

[7] = system: THRa homodimer (NR concentration 90 nM)
Method in brief: as §1

[8] = system: VDR homodimer (NR concentration 270 nM)
Method in brief: as §1

Row | Sequence | PBM binding z-score [1] | PBM binding z-score [2] | PBM binding z-score [3] | PBM binding z-score [4] | PBM binding z-score [5] | PBM binding z-score [6] | PBM binding z-score [7] | PBM binding z-score [8]
1 | ATCTCTAGGTAAAAATAGTTCAGTGAATGCAAAT | 1.13 | 1.01 | 0.9 | 0.16 | 0.292 | 0.72 | 0.138 | 0.549
2 | CCTACTGAGCCAAAAAGGTCATTGATGCCGATAA | 4.22 | 4.3 | 4.1 | 1.49 | 5.03 | 2.86 | 1.05 | 2.73
3 | CCTACTGGGCCATCAGGTCATTGCTATCAACGTT | 2.55 | 2.04 | 1.77 | 0.254 | 1.37 | 3.24 | 2.94 | 1.62
4 | TTACCAAGGTGAAGGTCGTAGATCCCTCTGTAGA | 1.43 | 1.13 | 1.04 | -0.566 | 1.66 | 2.19 | 0.633 | 0.348
5 | TCTCGGTGGACACGAAAGGTCAGAGCTCGACATC | 4.36 | 4.38 | 4.33 | 0.665 | 4.52 | 2.96 | 0.543 | 0.45
6 | TTACCAAGGTGAGCTGAGATCGTTGATCCAACTC | -0.439 | -0.0165 | 0.151 | -1.09 | -0.0334 | 1.1 | -0.431 | -0.976
7 | CCGACTGGGGCATAAGGTTCCCATAAGCCAGCCC | -0.217 | -0.0298 | -0.0621 | -0.59 | -0.271 | -0.0053 | -0.165 | -0.209
